Source: PubChem
HT1080-NT tox: kills 2HG-producing HT-1080-NT fibrosarcoma cells. HT-1080-NT fibrosarcoma viability, CellTiter-Glo ATP luminescence, 48 h. Potency, µM (doses to about 46.1 µM), most hits filed as cytotoxic. actives 1.6% (n = 360,000). AID 686970;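 also: NT is the 2HG producing partner of a matched IDH1 knockdown line; nearly all actives have a fitted effect of over 55% in size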
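Viability of the 2HG-overproducing fibrosarcoma line after 48 hours of compound exposure at 37 degrees C was determined by luminescence with CellTiter-Glo, and concentration-effect curves were then fitted and categorized.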
ELG1 DNA repair: ELG1-dependent DNA repair inhibition. actives 2.3% (n = 330,000). HEK293T ELG1-luciferase reporter, luminescence, 16 h; DNA damage induced by 5-fluorouridine. AID 504467. Potency, µM (highest dose often 46.1 µM), actives largely listed as inhibitors; also: nearly all actives have a fitted effect of over 55% in size
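Quantitative HTS, concentration-response format. 2,000 cells/well co-treated with 5-fluorouridine and compound, 16 hr in 5% CO2 at 37 °C; ONE-Glo luminescence read after 30 min.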
TDP1 cell noCPT: qHTS for Inhibitors of human tyrosyl-DNA phosphodiesterase 1 (TDP1): qHTS in cells in absence of CPT. DT40 Tdp1-/- hTDP1 cells, no CPT, ATP luminescence, 48 h. Potency, µM (series often up to 46.2 µM), most hits filed as inhibitors. actives 15% (n = 420,000). AID 686978, 2013; also: nearly all actives have a fitted effect of over 55% in size
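Growth kinetics read by CellTiter-Glo luminescence after ≥48 hr at 37 °C. Cells: DT40 Tdp1-/- stably carrying human TDP1, 400 per well, compound exposure in the absence of CPT (DMSO vehicle).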
HT1080 IDH1KD tx: toxicity to HT-1080 IDH1 knockdown cells (counter line) | actives 2% (n = 360,000) | HT-1080 IDH1 knockdown viability, ATP luminescence, 48 h | AID 686971 | Potency, µM (highest dose often 46.1 µM), actives largely listed as cytotoxic
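CellTiter-Glo luminescence after 48 h compound exposure at 37 degrees C of IDH1-knockdown HT-1080 cells in 5% FBS RPMI. %Activity scaled between DMSO wells and cell-free media wells, with curves fitted and assigned curve classes.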
IL1B secr inh: inflammasome signaling inhibition, IL-1 beta readout; actives 4.7% (n = 360,000); activity change, % at 57.5 µM; THP-1 LPS/ATP IL-1B secretion, AlphaLISA, 16 h; active compounds read low; in the data active = activity change below about -50%; inconclusive = mostly about -30% to -49%
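Secreted IL-1B measured by AlphaLISA bead assay after 16 h compound exposure of THP-1 cells; compounds (final up to 57.5 uM) added 1 h before LPS (250 ng/mL) and ATP (1.25 mM) stimulation; lower signal means less secretion.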
TDP1 cell CPT: growth inhibition of DT40 Tdp1-/-;hTDP1 cells with camptothecin (screen for TDP1 inhibitors); actives 12% (n = 420,000); Potency, µM (highest dose often 46.2 µM), usual class: inhibitors; chicken DT40 Tdp1-/-;hTDP1 cells + 20 nM CPT, ATP luminescence, 48 h; also: nearly all actives have a fitted effect of over 55% in size
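Cell growth measured by CellTiter-Glo luminescence after a minimum 48 h, 37 C compound exposure with 20 nM CPT in Tdp1-knockout DT40 cells stably expressing hTDP1, seeded 400/well; qHTS titration format.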
Numbers stand for hits; n = inactive; u = inconclusive; x = no result shown; [ ] = remark or other dose. Compounds with a hit are over-represented: about 19% of the library has one in this group of screens. Unless noted, calls follow the shape of the dose curve; as a rule, active = well fitted curve in the direction sought with a large enough effect; inconclusive = small, poorly fitted or top-dose-only effect, or another doubt; inactive = no such curve, though single readings can be large; an effect the other way counts as inactive or inconclusive.

SMILES	HT1080-NT tox	ELG1 DNA repair	TDP1 cell noCPT	HT1080 IDH1KD tx	IL1B secr inh	TDP1 cell CPT
O=C(NCc1ccc2c(c1)OCO2)C1CCN(S(=O)(=O)c2cccs2)CC1	n	n	n	n	n	n
COc1cccc2cc(C(=O)NCc3ccc(Cl)cc3)c(=O)oc12	n	n	u	n	n	n
CN(C)S(=O)(=O)c1ccc(SCC(=O)N2CC(=O)Nc3ccccc32)nc1	n	n	n	n	n	u
COc1ccc(Cl)cc1NC(=O)COC(=O)c1cc(C)oc1C	n	n	3.3µM	n	n	u
CCOC(=O)c1c(C)oc2nc(C)nc(NCCCN3CCN(c4ccc(F)cc4)CC3)c12	x	x	21µM	x	x	21µM
Cc1cc(C)c(S(=O)(=O)NCCc2cc3ccc(C)c(C)c3[nH]c2=O)c(C)c1	n	n	18µM	n	n	u
Cc1ccc(-c2nnn(CC(=O)N(CC(=O)NC3CCCCC3)c3ccccc3F)n2)o1	n	n	n	n	n	n
Cc1ccc(Nc2cc(C)nc3ccc(C)cc23)cc1	u	8.2µM	u	u	x	u
CCc1cccc(NC(=O)CN2C(=O)NC3(CCCCCCC3)C2=O)c1	n	n	15µM	u	n	10µM
NC(=NCc1ccccc1)NN=Cc1ccnc2ccccc12	u	x	u	u	-110	21µM
C/C(CC(=O)Nc1ccc(N(C)C)cc1)=N\NC(=O)c1ccc(Cl)cc1Cl	n	n	n	n	n	n
COc1ccc(CNC(=O)Cc2c(C)c3c(cc(C)c4c(C)c(C)oc43)oc2=O)cc1	x	x	n	x	x	n
O=C(NCCCN1CCN(c2ccc(F)cc2)CC1)c1sc2ncccc2c1-n1cccc1	x	x	u	x	x	16.4µM
COc1ccc([C@H]2CC(=O)C=C(c3ccc(Oc4ccccc4)cc3)C2)cc1OC	n	u	23.1µM	n	n	10.3µM
O=C1/C(=C/c2ccc(C(=O)O)cc2)CCC/C1=C\c1ccc(C(=O)O)cc1	n	n	n	n	n	n
CCOc1ccccc1N1CCN(CC(=O)Nc2ccccc2C(=O)NC2CC2)CC1	n	u	16µM	n	n	21µM
CC1Cc2ccccc2N1C(=O)CSc1nnc(-c2ccc(S(=O)(=O)N3CCCC3)cc2)o1 (stereo not given)	n	u	16µM	n	n	u
Nc1cccc2nc3ccccc3cc12	18.4µM	23.1µM	u	13µM	n	6.51µM
NC(=O)C1CCCN(C(=O)c2[nH]c(C(F)(F)F)nc2-c2ccccc2)C1 (stereo not given)	n	x	n	n	n	n
CCOc1ccc(C(=O)C(C)OC(=O)Cn2c(C)csc2=O)cc1 (stereo not given)	n	n	u	n	n	n
CCOc1cc(CNCCSc2nnnn2C)cc(Br)c1OCc1ccc(F)cc1	23µM	n	u	n	-87	u
COc1ccccc1-c1c(C)oc2c(CN3CCCCC3C)c(O)ccc2c1=O (stereo not given)	n	n	n	n	n	n
O=C(NCCc1ccccc1)c1ccc(CS(=O)Cc2cccc(Cl)c2)o1 (stereo not given)	n	n	n	n	n	n
Cc1noc(C)c1S(=O)(=O)N1CCC(C(=O)N2CCN(c3ccc(Cl)cc3)CC2)CC1	n	u	u	n	n	u
Cc1ccc2cc(CCNS(=O)(=O)c3ccc(Br)cc3)c(=O)[nH]c2c1C	n	u	23µM	n	n	u
SMILES	HT1080-NT tox	ELG1 DNA repair	TDP1 cell noCPT	HT1080 IDH1KD tx	IL1B secr inh	TDP1 cell CPT
Cc1ccc(-n2nc(C)c3c(C)c(CCC(=O)NCc4ccccc4Cl)c(C)nc32)cc1	x	x	u	x	x	16µM
O=C(Cc1ccc(F)cc1)Nc1cccc(-c2nc3cccnc3s2)c1	x	x	n	x	x	n
O=C(OCC(=O)N1CCOCC1)c1cncc(Br)c1	n	x	n	n	n	n
COc1cc(F)c(C2=CC(=O)C[C@H](c3ccc(F)cc3)C2)cc1F	n	u	n	n	n	u
CCC(C)n1ncn(-c2ccc(N3CCN(c4ccc(OCC5COC(Cn6cncn6)(c6ccc(Cl)cc6Cl)O5)cc4)CC3)cc2)c1=O (stereo not given)	u	x	2.3µM	u	n	2.6µM
COc1ccc(N=c2oc3cc(O)ccc3cc2C(=O)NCC2CCCO2)cc1 (stereo not given)	n	u	u	n	n	u
O=C1CC(NS(=O)(=O)c2ccccc2F)CN1c1ccc2c(c1)OCCO2 (stereo not given)	n	n	n	n	n	n
COc1ccccc1N(CC(=O)NC1CCCC1)C(=O)c1oc(C(C)(C)C)cc1C	n	u	14.6µM	n	-91.5	23.1µM
COc1ccc(CN(C)C(=O)c2ccncc2)c(OC)c1	n	n	n	n	n	n
Cc1ccc(NC(=O)c2ncc(Cl)c(Cl)c2Cl)cc1C	n	u	u	n	n	u
COc1ccc(-c2cc(-c3cccs3)nc(OC)c2C#N)cc1OC	u	18µM	29µM	u	n	u
CC1(C(=O)Nc2cccc(Oc3ccccc3)c2)Cc2c(-c3ccccc3)ccnc2O1 (stereo not given)	u	x	u	u	n	u
CC(C)NC(=O)c1cccc2c1-c1ccccc1C2=O	n	n	n	n	n	n
C[C@@H]1CN([C@H](C)CO)S(=O)(=O)c2ccc(Br)cc2O[C@H]1CN(C)C(=O)C1CC1	n	x	n	n	n	n
O=[N+]([O-])c1cc(C(F)(F)F)cc([N+](=O)[O-])c1NN=C1CCCCC1	n	n	23.1µM	n	n	u
CCc1nc(Nc2ccc3c(c2)OCO3)c2oc3ccccc3c2n1	n	u	12µM	n	u	21µM
CCS(=O)(=O)c1ncc(Cl)c(C(=O)Nc2ccc(C)cc2)n1	18µM	u	1.8µM	15µM	-99	1.6µM
CCOC(=O)c1cc(-c2ccc(OC)cc2)n(CCC(=O)NC2CCN(Cc3ccccc3)CC2)c1C	n	u	21µM	n	n	u
NNC(=S)NCc1ccc2c(c1)OCO2	n	n	u	n	n	u
O=C(Nc1ccc(F)cc1)C(c1cc2ccccc2o1)N1CCN(c2cccc(C(F)(F)F)n2)CC1 (stereo not given)	n	x	u	n	n	u
Cn1c(C(=O)N2CCCC2)cc2c(=O)n(C)c3ccccc3c21	n	n	n	n	n	n
O=C(C1CCOCC1)N1CCCC(N2CCN(c3ccc(F)cc3)CC2)C1 (stereo not given)	n	n	n	n	n	n
CCN1C(=O)C(Cc2nc3ccccc3c(=O)n2-c2ccccc2)c2cc(Br)ccc21 (stereo not given)	x	x	5.8µM	x	x	5.8µM
COc1cc(/C=C(\C#N)C(=O)N2CCCCC2)ccc1O	n	u	n	n	n	n
CCCCNc1ncnc2c1nnn2C	x	x	n	x	x	n
